Assay in all cases: NCI-60 one-dose screen, 48 h (100 = growth as untreated, 0 = no growth, -100 = all killed)
The subject of one assay is SK-MEL-2 melanoma. To be noted: 10 µM unless noted.
The subject of a further assay is EKVX NSCLC. To be noted: 10 µM unless noted.
In the next assay the test system is SN12C renal. To be noted: 10 µM unless noted.
Another assay deals with UO-31 renal. To be noted: 10 µM unless noted.
A further assay deals with TK-10 renal. To be noted: 10 µM unless noted.
A further assay concerns ACHN renal. To be noted: 10 µM unless noted.
The subject of the next assay is CAKI-1 renal. To be noted: 10 µM unless noted.
The test system of a further assay is A498 renal. To be noted: 10 µM unless noted.
The test system of the next assay is CCRF-CEM leukemia. To be noted: 10 µM unless noted.
A further assay has as its system MOLT-4 leukemia. To be noted: 10 µM unless noted.
The next assay concerns SR leukemia. To be noted: 10 µM unless noted.
A further assay relates to RPMI-8226 leukemia. To be noted: 10 µM unless noted.
The subject of a further assay is OVCAR-8 ovarian. To be noted: 10 µM unless noted.
The next assay deals with OVCAR-5 ovarian. To be noted: 10 µM unless noted.
A further assay concerns OVCAR-4 ovarian. To be noted: 10 µM unless noted.
Another assay concerns SK-OV-3 ovarian. To be noted: 10 µM unless noted.
A further assay deals with IGROV1 ovarian. To be noted: 10 µM unless noted.
A further assay deals with OVCAR-3 ovarian. To be noted: 10 µM unless noted.
A further assay deals with HS 578T breast. To be noted: 10 µM.
Another assay relates to NCI/ADR-RES ovarian. To be noted: 10 µM unless noted.

8 compounds from PubChem BioAssay (NCI) can be followed below.

About 83,000 compounds went through this panel and 20% of them were active in at least one assay; those are over-represented in the sample as a whole.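 Values shown are percent growth following 48 h exposure of cells in 96-well plates to a single concentration of compound; below 10 was considered active.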 Values without a mark were called inactive. Activity calls are given as the source filed them.

`Oc1c(-c2cc(C(F)(F)F)[nH]n2)cc(Cl)c(OCc2ccc(Cl)cc2)c1-c1ccc(Cl)c(C(F)(F)F)c1`: the growth in the assay on SK-MEL-2 melanoma was -40.9% (active); in the assay on EKVX NSCLC it was 4.67% (active); in the assay on SN12C renal, 5.54% (active); in the assay with UO-31 renal, -27.6% (active); in the assay on TK-10 renal, 7.21% (active); in the assay on ACHN renal, 0.909% (active). Moreover, the growth is -15.7% (active) with CAKI-1 renal; -51.1% (active) with A498 renal; 5.04% (active) with CCRF-CEM leukemia; -14.8% (active) in the assay on MOLT-4 leukemia; 15.2% in the assay with SR leukemia; -27.9% (active) in the assay with RPMI-8226 leukemia. The growth with OVCAR-8 ovarian was 9.67% (active); in the assay with OVCAR-5 ovarian, 30.3%; in the assay with OVCAR-4 ovarian, 19%; with SK-OV-3 ovarian, 6.29% (active); in the assay on IGROV1 ovarian, 19.8%; with OVCAR-3 ovarian, 10.5%. The growth with HS 578T breast is 5.31% (active); in the assay with NCI/ADR-RES ovarian, 9.38% (active).
Take `Oc1[nH]c2ccc(Cl)cc2c1/C=c1/ccc2c(c1)N=C(c1ccc(F)cc1)N=2`: the growth in the assay on SK-MEL-2 melanoma was 92.3%; in the assay with EKVX NSCLC, 40.4%; with SN12C renal, 74.1%; in the assay on UO-31 renal it was 61.4%; in the assay with TK-10 renal it was 111%; in the assay with ACHN renal it was 86.6%. Moreover, the growth is 44.5% with CAKI-1 renal; 56.1% in the assay on A498 renal; 7.83% (active) with CCRF-CEM leukemia; 35% in the assay on MOLT-4 leukemia; 8.49% (active) with SR leukemia; 69.2% with RPMI-8226 leukemia. The growth in the assay with OVCAR-8 ovarian is 84.7%; in the assay with OVCAR-5 ovarian, 103%; with OVCAR-4 ovarian, 79.4%; with SK-OV-3 ovarian, 87.4%; in the assay with IGROV1 ovarian, 5.76% (active); in the assay with OVCAR-3 ovarian, 72%. For the same compound, the figures for the growth in the assay on HS 578T breast and with NCI/ADR-RES ovarian were 68.1% and 44.3%, respectively.
Consider `O=C(NC1CC1)c1ccc(-c2nc3ccc4[nH]ncc4c3c3c2CCCC3)cc1`, for which the growth in the assay with SK-MEL-2 melanoma was 2.88% (active); in the assay on EKVX NSCLC it was 55.6%; with SN12C renal, 48.4%; in the assay on UO-31 renal, 25.9%; with TK-10 renal it was 8.68% (active); in the assay on ACHN renal, 17.1%. For the same compound, the growth was 0.658% (active) in the assay with CAKI-1 renal; -5.47% (active) in the assay on A498 renal; 29.7% with CCRF-CEM leukemia; 38.8% with MOLT-4 leukemia; 32.2% in the assay on SR leukemia; 50.5% in the assay with RPMI-8226 leukemia. Moreover, the growth is 38.8% with OVCAR-8 ovarian; 75.2% with OVCAR-5 ovarian; 61.6% with OVCAR-4 ovarian; -7.43% (active) in the assay on SK-OV-3 ovarian; 22.7% in the assay with IGROV1 ovarian; 58% in the assay on OVCAR-3 ovarian. The growth is 4.47% (active) in the assay with HS 578T breast and 72.1% with NCI/ADR-RES ovarian.
On to `COc1cccc2nc(Nc3cccc(NC(=O)c4ccc(N5CCN(C)CC5)c(C(F)(F)F)c4)c3)ccc12`, for which the growth in the assay with SK-MEL-2 melanoma was 77.4%; with EKVX NSCLC, 66.7%; with SN12C renal it was 45.7%; in the assay on UO-31 renal it was 22.1%; with TK-10 renal it was 51.1%; in the assay on ACHN renal it was 26.8%. Also, the growth with CAKI-1 renal was 24.8%; in the assay on A498 renal, 64.4%; in the assay with CCRF-CEM leukemia, 12.5%; in the assay with MOLT-4 leukemia it was -16.6% (active); in the assay with SR leukemia, -7.69% (active); with RPMI-8226 leukemia, 7.17% (active). In addition, the growth was 30.7% with OVCAR-8 ovarian; 61.5% with OVCAR-5 ovarian; 39.5% in the assay with OVCAR-4 ovarian; 81.7% in the assay on SK-OV-3 ovarian; 28.6% in the assay with IGROV1 ovarian; 29.6% in the assay with OVCAR-3 ovarian. The growth with HS 578T breast was 32.6%; in the assay with NCI/ADR-RES ovarian, 43.9%.
`CN1CCN(Cc2ccc(NC(=O)c3cncc(C#Cc4ccc(N)nc4)c3)cc2C(F)(F)F)CC1`: the growth is -47.8% (active) with SK-MEL-2 melanoma; 7.69% (active) in the assay with EKVX NSCLC; 4.16% (active) in the assay on SN12C renal; -1.73% (active) in the assay on UO-31 renal; 12.7% in the assay with TK-10 renal; -3.03% (active) in the assay on ACHN renal. The growth in the assay with CAKI-1 renal is 8.16% (active); with A498 renal, -33.8% (active); with CCRF-CEM leukemia, 13%; in the assay on MOLT-4 leukemia, 5.85% (active); in the assay with SR leukemia, 1.34% (active); in the assay with RPMI-8226 leukemia, 1.97% (active). The growth is 20.1% in the assay on OVCAR-8 ovarian; 12.5% in the assay with OVCAR-5 ovarian; -8.78% (active) with OVCAR-4 ovarian; -11% (active) with SK-OV-3 ovarian; -18.2% (active) in the assay with IGROV1 ovarian; 27.2% in the assay with OVCAR-3 ovarian. Besides, the growth is -21.9% (active) in the assay on HS 578T breast and 25.6% in the assay on NCI/ADR-RES ovarian.
In the case of `CC(=O)c1ccc(Nc2nc(Cl)nc(Oc3c(Cl)cccc3Cl)n2)cc1`, the growth in the assay on SK-MEL-2 melanoma is 97.1%; in the assay on EKVX NSCLC, 77.2%; in the assay with SN12C renal it was 93.1%; in the assay on UO-31 renal, 77.8%; with TK-10 renal, 115%; in the assay on ACHN renal, 98.3%. Also, the growth in the assay on CAKI-1 renal was 85.5%; in the assay on A498 renal it was 69.3%; with CCRF-CEM leukemia, 91%; with MOLT-4 leukemia it was 77.1%; in the assay on SR leukemia it was 82.3%; with RPMI-8226 leukemia it was 70%. Further, the growth is 92.5% in the assay on OVCAR-8 ovarian; 105% with OVCAR-5 ovarian; 67.2% in the assay with OVCAR-4 ovarian; 100% with SK-OV-3 ovarian; 89.1% in the assay on IGROV1 ovarian; 90.9% with OVCAR-3 ovarian. Further, the growth in the assay with HS 578T breast was 74.3%; in the assay with NCI/ADR-RES ovarian, 93.6%.
As to `CCN(CC)CCCCCCCNc1cc(OC)cc2c(C)ccnc12`, the growth is 109% in the assay with SK-MEL-2 melanoma; 86.7% with EKVX NSCLC; 81.6% in the assay on SN12C renal; 38.2% in the assay on UO-31 renal; 110% with TK-10 renal; 87.7% in the assay with ACHN renal. Also, the growth is 94% in the assay with CAKI-1 renal; 63.2% in the assay on A498 renal; 83.7% in the assay on CCRF-CEM leukemia; 72% in the assay on MOLT-4 leukemia; 73.2% in the assay with SR leukemia; 68.9% in the assay on RPMI-8226 leukemia. The growth is 67.2% in the assay with OVCAR-8 ovarian; 97.5% in the assay with OVCAR-5 ovarian; 21.1% in the assay with OVCAR-4 ovarian; 94.9% in the assay with SK-OV-3 ovarian; 52.6% with IGROV1 ovarian; 20.6% in the assay on OVCAR-3 ovarian. Besides, the growth in the assay with HS 578T breast is 72.4%; with NCI/ADR-RES ovarian it was 78.6%.
As for `COc1c(C(=O)/C=C/c2ccc(C)o2)c(O)cc2occc12`, the growth was 82.2% in the assay on SK-MEL-2 melanoma; 68.6% in the assay on EKVX NSCLC; 82.6% in the assay on SN12C renal; 81.2% with UO-31 renal; 100% in the assay on TK-10 renal; 97.6% with ACHN renal. The growth was 74.2% in the assay with CAKI-1 renal; 66.6% with A498 renal; 84.6% in the assay on CCRF-CEM leukemia; 64% in the assay on MOLT-4 leukemia; 42.8% in the assay with SR leukemia; 82.5% in the assay with RPMI-8226 leukemia. The growth in the assay with OVCAR-8 ovarian is 84.8%; in the assay with OVCAR-5 ovarian, 107%; in the assay on OVCAR-4 ovarian, 80.9%; with SK-OV-3 ovarian, 88.6%; in the assay on IGROV1 ovarian it was 69.3%; with OVCAR-3 ovarian, 47.6%. Moreover, the growth in the assay with HS 578T breast is 65.8%; with NCI/ADR-RES ovarian, 52.2%.
